Only some compounds are listed: those with a hit (about 3.8% of all), similar ones and a draw of the others.
HepG2 viability – HepG2 cytotoxicity, counter-screen for TGF-b inhibitors | HepG2 CAGA-GFP viability, ATP luminescence, 18 h | Potency, µM (series often up to 46.1 µM), inactives show at the top dose activity change, negative = cytotoxicity, most hits filed as cytotoxic | 410,000 compounds, 0.76% hits | AID 588856
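CellTiter-Glo luminescence gave cytotoxicity after 18 hours at 37 degrees C. The cells were HepG2 CAGA-GFP in 1% FBS DMEM, stimulated with 500 pg/mL TGF-beta after compound addition. %Activity was normalised to no-cell wells (complete cell-killing) and DMSO (no toxicity), and curves were fitted and classified.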
HT1080NT lethal – kills 2HG-producing HT-1080-NT fibrosarcoma cells; HT-1080-NT fibrosarcoma viability, CellTiter-Glo ATP luminescence, 48 h; 360,000 compounds, 1.6% hits; Potency, µM (series often up to 46.1 µM), for the others: at the top dose activity, negative = less viability, most hits filed as cytotoxic;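 note: NT is the 2HG producing partner of a matched IDH1 knockdown line; 0% = DMSO-treated cells and -100% = media-only wells without cells; nearly all actives have a fitted effect of over 55% in size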
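750 cells/well, RPMI + 5% FBS; 2 h settle, compound pin-transfer, 48 h at 37 degrees C. CellTiter-Glo 10 min RT, luminescence. Normalized to DMSO and media-only wells.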
TGFb inhibitor – blocks TGF-b signaling; HepG2 CAGA-GFP TGF-b/SMAD3 reporter, GFP fluorescence, 18 h; TGF-beta stimulated, 500 pg/mL final; 410,000 compounds, 1.2% hits; Potency, µM (doses to about 46.1 µM), inactives show at the top dose activity, negative = inhibition, usual class: inhibitors; note: % is set by controls: 0 for no effect and ±100 for the full control effect; nearly all actives have a fitted effect of over 65% in size
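TGF-beta reporter screen: HEPG2 CAGA-GFP, 1% FBS, 500 pg/mL TGF-beta final, 18 h; per-cell GFP summed per well; curves fitted and categorized by class.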
ATXN2 expr inh – ATXN2 expression inhibition; HEK-293 ATXN2-luciferase reporter, luminescence, 24 h; 360,000 compounds, 0.72% hits; Potency, µM (series often up to 57 µM), without a hit: top-dose activity change, negative = inhibition, usual class: inhibitors; note: % is set by controls: 0 for no effect and ±100 for the full control effect; nearly all actives have a fitted effect of over 55% in size
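ATXN2-luciferase reporter cells (luciferase flanked by upstream and downstream ATXN2 gene portions) were treated 24 h at 37 °C with compounds at up to 57 uM. SteadyGlo luminescence gave expression; GF-AFC fluorescence gave viability.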
ATXN viability – reduces viability in counter-screen for ATXN expression inhibitors | AID 651635 | Potency, µM (series often up to 56.7 µM), usual class: cytotoxic | S2 cells (HEK-293 line with an ATXN2-luciferase reporter) viability, CellTiter-Fluor protease fluorescence, 24 h | 400,000 compounds, 0.49% hits; note: nearly all actives have a fitted effect of over 40% in size
HT1080 IDH1KD tx – kills HT-1080 cells with IDH1 knockdown. HT-1080 IDH1 knockdown viability, ATP luminescence, 48 h. Potency, µM (series often up to 46.1 µM), for inactives: at the highest dose activity, negative = toxicity, most hits filed as cytotoxic. 360,000 compounds, 2% hits;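 note: 0% = DMSO wells and -100% = cell-free medium wells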
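Cytotoxicity counter-line: IDH1KD HT-1080, 48 h, CellTiter-Glo. Curves classed by r2, magnitude and activity.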
Active calls of the source: *; i = inactive; ? = inconclusive; nt = no result shown; ! = a repeat was not active; [ ] = another dose, or the depositor's remark. Calls come from the whole dose curve; as a rule, active = well fitted curve in the direction sought with a large enough effect; inconclusive = small, poorly fitted or top-dose-only effect, or another doubt; inactive = no such curve, though single readings can be large; an effect the other way counts as inactive or inconclusive. Potency is the fitted concentration of half-maximal effect.

SMILES	HepG2 viability	HT1080NT lethal	TGFb inhibitor	ATXN2 expr inh	ATXN viability	HT1080 IDH1KD tx
CCOc1ccc(NC(=S)NC23CC4CC(CC(C4)C2)C3)cc1	1.5%	1.0%	7.9%	-19.1%	?	0.4%
CCn1c(-c2ccccc2)c(C(=O)CCl)c2ccccc21	8.7%	?	3.2%	nt	3.98µM*	20.6µM*
O=S(=O)(c1ccc2c(c1)OCO2)N1CCN(c2nc(-c3cccs3)nc3ccccc23)CC1	nt	9.5%	nt	nt	nt	0.6%
Cc1ccc(S(=O)(=O)CCC(=O)c2cccc([N+](=O)[O-])c2)cc1	-66.9%	?	11.2µM*	?	?	6.51µM*
Cc1c(CCOC(=O)C23CC4(C)CC(C)(CC(C)(C4)C2)C3)sc[n+]1CC(=O)c1ccccc1	20µM*	?	10µM*	-20.0%	i	?
O=C(NCCc1csc(-c2ccc(F)cc2)n1)c1cccc(F)c1	-36.2%	nt	?	28.2µM*	?	nt
COc1ccc(CNC(=O)CCS(=O)(=O)c2ccc(Br)cc2)cc1	8.6%	16.4%	3.8%	4.2%	i	15.8%
CCN(CC)CCCNC(=O)c1ccc2c(c1)sc1nc(-c3ccc(C)cc3)cn12	6.31µM*	nt	-36.8%	nt	nt	nt
CCOC(=O)C1=C(CN2CCN(c3ccccc3F)CC2)NC(=O)NC1c1ccc(OC)cc1 (stereo not drawn)	5.4%	nt	7.8%	nt	nt	nt
CCN1CCN(C(=O)c2ccc3c(c2)N(Cc2c(F)cccc2Cl)C(=O)c2ccccc2S3)CC1	-20.0%	nt	-4.1%	nt	nt	nt
O=C(NCCc1csc(-c2ccc(Cl)cc2)n1)c1ccco1	-13.8%	?	-17.6%	14.1µM*!	i	?
Cc1ccc2nc(-c3cc(-c4ccccc4)no3)cn2c1	-14.5%	-0.3%	-6.5%	3.55µM*	i	-0.2%
CCN(Cc1ccccc1)S(=O)(=O)c1ccc(C(=O)N(CCCN(C)C)c2nc3cc4c(cc3s2)OCO4)cc1	12.6µM*	?	15.8µM*	?	?	?
COc1ccc(NC(=O)c2c(C)oc3ccc(O)c(CN4CCCC(C)C4)c23)cc1Cl (stereo not drawn)	11.2µM*	nt	nt	nt	nt	nt
Cc1ccc(S(=O)(=O)Cc2nc(-c3ccc(C(=O)NCc4ccccc4F)cc3)oc2C)cc1	-43.2%	nt	-12.0%	nt	nt	nt
CCCOC(=O)c1ccc(Oc2cn[nH]c2-c2ccc(O)cc2O)cc1	-47.8%	18.4µM*	?	nt	i	-3.6%
CCOc1ccc(NC2=CC(=O)C(=O)c3ccccc32)cc1	-103.1%	?	4.47µM*	-27.1%	?	?
CCCCCCCn1c2c(c(=N)c3ccccc31)CCC2	2.1%	?	?	nt	?	11.6µM*
Clc1ccc2nc(-c3ccc4c(c3)OCO4)cn2c1	-38.6%	?	-13.7%	?	i	20.6µM*
O=C(Nc1nccs1)c1cccc(N2C(=O)c3cccc4c([N+](=O)[O-])ccc(c34)C2=O)c1	-8.6%	20.6µM*	-26.2%	?	?	16.4µM*
Cc1ccc(C)c(Nc2ncnc3onc(C)c23)c1	-1.4%	nt	3.5%	-7.9%	i	nt
CC(C)Oc1ccc(/C=N/NC(N)=S)cc1	-2.2%	?	-23.3%	34.9%	i	14.6µM*
COc1ccc(-c2cc(=Nc3c(C)n(C)n(-c4ccccc4)c3=O)c3ccccc3o2)cc1	-27.1%	-6.3%	-11.4%	3.2%	i	-20.9%
Cn1c(N)c(C#N)c2c(c1=S)CSC(C)(C)C2	-7.9%	-2.2%	4.5%	1.8%	i	-0.7%
O=C(C=C=Nc1ccccc1)C(=O)N=C=Cc1ccccc1	-55.2%	6.51µM*	?	?	28.2µM*	3.66µM*
SMILES	HepG2 viability	HT1080NT lethal	TGFb inhibitor	ATXN2 expr inh	ATXN viability	HT1080 IDH1KD tx
Cc1ccc2ccc(Cl)cc2n1	nt	nt	nt	17.0%	i	nt
Cc1ccc(F)c(C2C3C=CCCC3(C)C(=O)N2Cc2ccccc2)c1 (stereo not drawn)	-5.8%	nt	?	nt	nt	nt
CC(C)(C)OC(=O)NCCCC[C@@H](C(=O)NCCCCCCCCCCC(=O)N1CCN(C(=O)OC(C)(C)C)CC1)n1cc(CCO)nn1	-13.8%	-23.7%	?	?	35.5µM*	-20.5%
COCCN=C1N[C@@H](c2cccc(C(F)(F)F)c2)C(C(=O)OC)=C(C)N1Cc1ccccc1	-25.2%	?	-19.4%	?	?	-6.5%
COc1cc(Cl)c(C)cc1NC(=O)CC(c1ccc(F)cc1)N1Cc2ccccc2C1=O (stereo not drawn)	-19.3%	nt	-11.9%	nt	nt	nt
COc1ccccc1CNc1nc(NC(C)C)nc2ccsc12	-11.4%	?	?	0.0%	i	?
Cc1ccc(NC(=O)N2CCCN(Cc3ccc(F)cc3)C2)cc1C	-89.7%	14.6µM*	-6.6%	-24.6%	i	16.4µM*
CCN1CCN(C2=C(NS(=O)(=O)c3ccc(C)cc3)C(=O)c3ccccc3C2=O)CC1	11.2µM*	?	12.6µM*	?	?	?
Oc1ccc(-c2nnc(SCC3CCCCC3)o2)cc1	11.2µM*	-0.2%	-28.6%	43.0%	?	-12.8%
Cc1[nH]c(=O)c(C(=O)/C=C/c2ccccc2F)c2c1CCCC2	-85.1%	7.94µM*	?	8.91µM*	28.2µM*	7.94µM*
CC(C)(O)C#Cc1ccc(CN2CCc3nnc(CCNC(=O)c4ccco4)n3CC2)cc1	nt	nt	nt	nt	i	nt
COc1cc(OC)c(OC)cc1/C=C/c1ccc2ccccc2n1	-16.4%	nt	1.0%	nt	nt	nt
Cc1cc(C)cc(OC(=O)CS(=O)c2ccc(C(F)(F)F)cc2[N+](=O)[O-])c1 (stereo not drawn)	-98.9%	20.6µM*	?	-31.3%	i	23.1µM*
Oc1c(I)cc(I)c2cccnc12	-25.0%	3.66µM*	-17.5%	2.1%	i	?
CCCC[n+]1c2ccccc2cc2ccccc21	-23.0%	23.1µM*	?	nt	nt	?
O=C(Nc1ccc(OCCO)cc1)c1csc([C@@H]2O[C@H](CO)[C@H](O)[C@H](O)[C@H]2O)n1	5.3%	18.1%	1.5%	9.4%	i	2.1%
COC(=O)[C@]12CCCCC=C1N(Cc1ccc(Cl)cc1Cl)C(=O)[C@H](CC(=O)NCCCCc1ccccc1)C2	nt	?	nt	-33.4%	?	?
